# Measurements as given in PubChem BioAssay AID1159580 (chemical genetic matrix, 2015).
# The campaign covered roughly 5,500 compounds. About 2,000 (36%) were called active. Not shown: some 18% with an inconclusive outcome. The list shows a part of the results. Unmarked numbers belong to inactive results. Rule as the data show it: active = normalized growth mostly below about 0.91 (no sharp cut-off); inconclusive = no clear call, values can overlap the other calls; inactive = mostly above about 0.92.
# Test: chemical genetic growth profiling, strain panel (AID 1159580);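 also: tested at 20 µM; growth read once vehicle control cultures reached saturation at 30 °C; 1 = growth at the plate median or of vehicle wells; lower values mean less growth of the strain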
# Settings: S. cerevisiae deletion strains, growth OD
smiles,measurement,setting,value
O=C(Oc1cccc2[nH]ccc12)c1ccc(C(F)(F)F)cc1,normalized growth,"locus YAR019C, strain CDC15, active compounds read low",0.968
same,normalized growth,"locus YBL105C, strain PKC1, active compounds read low",0.97
same,normalized growth,"locus YBR135W, strain CKS1, active compounds read low",0.974
same,normalized growth,"locus YBR136W, strain MEC1, active compounds read low",0.968
same,normalized growth,"locus YBR160W, strain CDC28, active compounds read low",0.974
same,normalized growth,"locus YDL017W, strain CDC7, active compounds read low",0.965
same,normalized growth,"locus YDL028C, strain MPS1, active compounds read low",0.974
same,normalized growth,"locus YDL101C, strain DUN1, active compounds read low",0.984
same,normalized growth,"locus YDL108W, strain KIN28, active compounds read low",0.971
same,normalized growth,"locus YDL132W, strain cdc53, active compounds read low",0.973
same,normalized growth,"locus YDL214C, strain PRR2, active compounds read low",0.82
same,normalized growth,"locus YDR052C, strain DBF4, active compounds read low",0.972
same,normalized growth,"locus YDR054C, strain cdc34, active compounds read low",0.961
same,normalized growth,"locus YDR226W, strain ADK1, active compounds read low",0.956
same,normalized growth,"locus YDR477W, strain SNF1, active compounds read low",0.814
same,normalized growth,"locus YER123W, strain YCK3, active compounds read low",0.702
same,normalized growth,"locus YER133W, strain GLC7, active compounds read low",0.775
same,normalized growth,"locus YFL009W, strain cdc4, active compounds read low",0.966
same,normalized growth,"locus YFL029C, strain CAK1, active compounds read low",0.968
same,normalized growth,"locus YFR003C, strain YPI1, active compounds read low",0.966
same,normalized growth,"locus YFR019W, strain FAB1, active compounds read low",0.855
same,normalized growth,"locus YFR028C, strain CDC14, active compounds read low",0.955
same,normalized growth,"locus YGR040W, strain KSS1, active compounds read low",0.805
same,normalized growth,"locus YGR052W, strain FMP48, active compounds read low",0.763
same,normalized growth,"locus YGR092W, strain DBF2, active compounds read low",0.634
same,normalized growth,"locus YHR030C, strain SLT2, active compounds read low",0.454 (active)
same,normalized growth,"locus YHR079C, strain IRE1, active compounds read low",0.607
same,normalized growth,"locus YHR082C, strain KSP1, active compounds read low",0.857
same,normalized growth,"locus YHR205W, strain SCH9, active compounds read low",0.862
same,normalized growth,"locus YIL147C, strain SLN1, active compounds read low",0.962
same,normalized growth,"locus YJL095W, strain BCK1, active compounds read low",0.645
same,normalized growth,"locus YJL128C, strain PBS2, active compounds read low",0.933
same,normalized growth,"locus YJL157C, strain FAR1, active compounds read low",0.807
same,normalized growth,"locus YJR016C, strain ILV3, active compounds read low",0.966
same,normalized growth,"locus YJR066W, strain TOR1 (second series), active compounds read low",0.699
same,normalized growth,"locus YJR066W, strain TOR1, active compounds read low",0.679
same,normalized growth,"locus YKL048C, strain ELM1, active compounds read low",0.786 (active)
same,normalized growth,"locus YKL067W, strain YNK1, active compounds read low",0.827
same,normalized growth,"locus YKL101W, strain HSL1, active compounds read low",0.788
same,normalized growth,"locus YKL193C, strain SDS22, active compounds read low",0.964
same,normalized growth,"locus YKL203C, strain TOR2, active compounds read low",0.831
same,normalized growth,"locus YLR113W, strain HOG1, active compounds read low",0.754 (active)
same,normalized growth,"locus YLR133W, strain CKI1, active compounds read low",0.822
same,normalized growth,"locus YLR403W, strain SFP1, active compounds read low",0.831
same,normalized growth,"locus YML070W, strain DAK1, active compounds read low",0.791
same,normalized growth,"locus YMR001C, strain CDC5, active compounds read low",0.964
same,normalized growth,"locus YMR205C, strain PFK2 (second series), active compounds read low",0.862
same,normalized growth,"locus YMR277W, strain FCP1, active compounds read low",0.96
same,normalized growth,"locus YNL006W, strain LST8, active compounds read low",0.969
same,normalized growth,"locus YNL020C, strain ARK1, active compounds read low",0.763
same,normalized growth,"locus YNL161W, strain CBK1, active compounds read low",0.987
same,normalized growth,"locus YNL183C, strain NPR1, active compounds read low",0.769
same,normalized growth,"locus YNL207W, strain RIO2, active compounds read low",0.97
same,normalized growth,"locus YNL222W, strain SSU72, active compounds read low",0.976
same,normalized growth,"locus YNL307C, strain MCK1 (second series), active compounds read low",0.859
same,normalized growth,"locus YOL078W, strain AVO1, active compounds read low",0.978
same,normalized growth,"locus YOL136C, strain PFK27, active compounds read low",0.815
same,normalized growth,"locus YOR061W, strain CKA2, active compounds read low",0.603 (active)
same,normalized growth,"locus YOR119C, strain RIO1, active compounds read low",0.887
same,normalized growth,"locus YOR231W, strain MKK1, active compounds read low",0.755
same,normalized growth,"locus YOR329C, strain SCD5, active compounds read low",0.97
same,normalized growth,"locus YPL031C, strain PHO85, active compounds read low",0.809
same,normalized growth,"locus YPL153C, strain RAD53, active compounds read low",0.757
same,normalized growth,"locus YPL204W, strain HRR25, active compounds read low",0.778
same,normalized growth,"locus YPL209C, strain IPL1, active compounds read low",0.965
same,normalized growth,"locus YPL256C, strain CLN2, active compounds read low",0.75 (active)
same,normalized growth,"locus YPR025C, strain CCL1, active compounds read low",0.975
same,normalized growth,"locus YPR106W, strain ISR1, active compounds read low",0.972
same,normalized growth,"locus YPR111W, strain DBF20, active compounds read low",0.937
same,normalized growth,"strain NNK1, active compounds read low",0.961
same,normalized growth,"strain TSCII, active compounds read low",0.967
